Screens (PubChem BioAssay)
S-ASM inh: blocks human secretory acid sphingomyelinase | hit rate 0.006% among 340,000 | placental ASM, HMU-PC fluorogenic substrate, 60 min | Potency, µM (highest dose often 57.5 µM), for inactives: top-dose activity change, negative = inhibition, usual class: inhibitors | P17405 | AID 504937; also: potency is read from the fitted curve at half-maximal effect
Target sequence (P17405 47-631 limits assumed): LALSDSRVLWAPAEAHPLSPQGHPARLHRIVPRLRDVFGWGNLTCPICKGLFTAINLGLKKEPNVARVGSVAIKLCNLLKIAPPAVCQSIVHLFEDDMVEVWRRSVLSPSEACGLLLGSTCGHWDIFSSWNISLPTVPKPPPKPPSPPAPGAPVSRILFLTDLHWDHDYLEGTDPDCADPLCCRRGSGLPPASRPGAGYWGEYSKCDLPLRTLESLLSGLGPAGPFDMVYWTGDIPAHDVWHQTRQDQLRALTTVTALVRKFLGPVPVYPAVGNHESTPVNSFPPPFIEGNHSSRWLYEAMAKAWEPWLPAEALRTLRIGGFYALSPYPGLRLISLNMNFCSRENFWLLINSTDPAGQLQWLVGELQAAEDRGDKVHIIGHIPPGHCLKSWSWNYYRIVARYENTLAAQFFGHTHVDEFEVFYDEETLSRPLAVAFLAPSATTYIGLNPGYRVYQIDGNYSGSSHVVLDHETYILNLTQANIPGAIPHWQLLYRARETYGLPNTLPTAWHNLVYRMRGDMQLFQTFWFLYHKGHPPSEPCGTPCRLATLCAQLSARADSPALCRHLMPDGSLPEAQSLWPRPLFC
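qHTS format. ASM enzyme prepared from human placenta hydrolyses the fluorogenic substrate HMU-PC0 (9 uM final) over 60 min at 37 °C after a 10 min compound preincubation.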
BRCA1 expr up: increases BRCA1 expression. MCF7-BRCA1-FFLuc reporter, luminescence, 48 h; response scale: scaled: vehicle 0%, 10 µM genistein 100%. Potency, µM (top dose mostly 46.1 µM), for the others: at the top dose activation, actives largely listed as activators. hit rate 1.1% among 380,000. AID 624202; also: potency is read from the fitted curve at half-maximal effect; nearly all actives have a fitted effect of over 80% in size
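Luminescence from a BRCA1-driven firefly luciferase in MCF7 cells was read after 48 h compound exposure at 37 C. Data normalized against DMSO and a 10microM genistein activation control, then curve-fitted across the titration.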
PTAP TSG101 blk: blocks PTAP/TSG101 interaction to inhibit HIV-1 budding. Q99816. Fluorescence polarization, FITC-PTAP peptide / Tsg101 binding. Potency, µM (highest dose often 115 µM), inactives show at the highest dose activity change, negative = inhibition, most hits filed as inhibitors. 340,000 tested, under 10 active. AID 493005; active = well fitted inhibition curve with a large enough effect in the main read-out, with a control signal flat, not every such curve was filed as active; inconclusive = small, poorly fitted or top-dose-only effect, or effect the other way, or a change in a side signal; inactive = no such curve, though single readings can be large or run the other way; also: potency is read from the fitted curve at half-maximal effect; % of control where 0% means no effect
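Fluorescence anisotropy tracks displacement of a FITC-tagged PTAP peptide (50 nM) from the Tsg101 binding domain (10 uM), following a 20 min room-temperature incubation at pH 7.5.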
Apoferritin bind: binds horse apoferritin like a general anesthetic | apoferritin/1-aminoanthracene competitive binding, fluorescence | Potency, µM (series often up to 77.5 µM), without a hit: at the top dose activity change, negative = displacement, actives largely listed as inhibitors | hit rate 0.074% among 350,000; also: potency is read from the fitted curve at half-maximal effect; % is scaled to controls: 0 for no effect and ±100 for the full control effect; nearly all actives have a fitted effect of over 20% in size
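Steps: apoferritin (10 uM) was premixed with half-saturated 1-AMA in PBS, compounds were pin-transferred, plates stood 10 min at room temperature, fluorescence was read at 380/535 nm, and curves were fitted with a Hill equation.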
TSHR antag: human thyrotropin receptor antagonism. activity change, negative = inhibition, % at 11.5 µM. TSHR-expressing cells, TSH-stimulated cAMP HTRF, 2 h; active compounds read low. hit rate 0.2% among 330,000. P16473;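 active = activity change below a set negative limit, meaning inhibition stronger than a set level, cut at about -70% in these data; inconclusive = activity change between two set negative limits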; also: % is scaled to controls: 0 for no effect and ±100 for the full control effect
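Antagonism was scored as loss of TSH-driven cAMP in TSHR cells, stimulated with 4nM TSH (EC80) for 2 hours at 37 deg C and detected by homogeneous HTRF competition immunoassay.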
An asterisk follows results filed as active; i = inactive; ? = inconclusive; . = no result shown. Compounds with a hit are over-represented: about 1.2% of the library has one in this group of screens. Unless noted, calls follow the shape of the dose curve; as a rule, active = well fitted curve in the direction sought with a large enough effect; inconclusive = small, poorly fitted or top-dose-only effect, or another doubt; inactive = no such curve, though single readings can be large; an effect the other way counts as inactive or inconclusive.

SMILES	S-ASM inh	BRCA1 expr up	PTAP TSG101 blk	Apoferritin bind	TSHR antag
O=C(Nc1ccc2c(c1)CCC2)c1c(F)cccc1Cl	4%	5µM*	-1%	-14%	-10
COc1ccc(/C=C/C(=O)NC(=S)Nc2ccccn2)cc1	10%	8.9µM*	-5%	-2%	-3
CCCn1cnc2c(SCc3ccccc3F)nc(N)nc21	-2%	10µM*	-7%	.	.
COc1cccc(NC(=O)Nc2ccc(Br)cn2)c1	-2%	11µM*	-4%	-7%	-3
Fc1cccc(Cl)c1CNCc1cccnc1	0%	2%	-2%	-3%	-106*
O=C(CSc1ncccn1)N1CCCc2ccccc21	-1%	43%	0%	?	-2
O=C(N/N=C/c1ccc2c(c1)OCO2)c1ccc2c(c1)OCCO2	3%	2%	3%	8%	-2
Cc1ccc(Nc2nc(CSc3nnc(-c4ccccc4C)n3C)cs2)cc1	-5%	45%	-1%	-20%	13
Cc1cc2[nH]c(=O)c(=O)[nH]c2cc1S(=O)(=O)N1CCN(c2cccc(Cl)c2)CC1	20µM*	5%	-5%	?	2
COc1cc2ccccc2cc1C(=O)OCC(=O)Nc1ccc(Br)cc1	.	8%	.	.	.
COc1ccc(CCSc2n[nH]c(C(C)C)n2)cc1	.	21%	.	.	.
O=C(COc1ccccc1C(=O)Nc1ccccc1F)Nc1ccc(Br)cc1	.	-21%	.	.	.
Cc1ccc(/C(N)=N/OC(=O)CSc2ccccc2)cc1	-2%	7.9µM*	1%	-9%	-10
COc1cc(-c2nc(-c3ccccn3)no2)cc(OC)c1OC	0%	7.9µM*	-7%	-6%	-8
Cc1cc(SCC(=O)c2ccccc2)nc(C)n1	1%	10µM*	1%	-23%	-6
CCc1nnc(NC(=O)C2COc3ccccc3O2)s1 (stereo not given)	1%	11µM*	1%	-17%	-3
O=C(COc1cc(F)ccc1[N+](=O)[O-])Nc1ccc2c(c1)OCO2	-1%	3.5µM*	-4%	.	-11
CC(=O)NC1=CC(=O)c2nonc2C1=O	.	-22%	.	.	.
COc1ccccc1OCC(=O)Nc1cccc(-c2nnc(-c3ccco3)o2)c1	-3%	5µM*	-1%	-7%	-16
N#CCCCc1cn(-c2nc3ccccc3s2)nn1	.	10µM*	.	.	.
CC1CCCC(NC(=O)Cn2cc3c(n2)CCCCC3)C1C (stereo not given)	1%	4%	1%	-8%	-2
O=C(O)c1ccc(N=Nc2c(O)[nH]c3ccc(Br)cc23)cc1	-10%	5.6µM*	13%	5%	-6
O=C(CCc1ccccc1)OCC(=O)c1cccc([N+](=O)[O-])c1	0%	-3%	-1%	-21%	-4
CSCC[C@@H]1NC(=O)[C@@H](NC(=O)[C@H](CCCNC(=N)N)NC(=O)[C@H](CC(C)C)NC(=O)[C@H](CCSC)NC(=O)[C@H](CC(=O)O)NC(=O)[C@H](Cc2ccccc2)NC(=O)[C@@H](N)CC(=O)O)CSSC[C@@H](C(=O)N[C@@H](Cc2c[nH]c3ccccc23)C(=O)N[C@@H](CCC(N)=O)C(=O)N[C@@H](Cc2ccc(O)cc2)C(=O)O)NC(=O)[C@@H]2CCCN2C(=O)[C@H](CCCNC(=N)N)NC(=O)[C@H](Cc2ccccc2)NC(=O)[C@H](C(C)C)NC(=O)[C@H](CCCNC(=N)N)NC(=O)CNC(=O)[C@H](CC(C)C)NC1=O	.	.	.	-13%	.
O=C(COC(=O)c1ccc(S(=O)(=O)NCc2ccco2)cc1)NC1CCCCCC1	-1%	0%	-8%	35µM*	0
SMILES	S-ASM inh	BRCA1 expr up	PTAP TSG101 blk	Apoferritin bind	TSHR antag
O=C(COc1ccccc1[N+](=O)[O-])Nc1ccc2c(c1)OCO2	1%	10µM*	1%	-11%	-4
O=C(c1ccc([N+](=O)[O-])cc1)n1nc(-c2ccccc2)nc1NCc1ccccc1	-6%	69%	2%	-21%	44
O=C(Nc1cc(Cl)cc2c1[nH]c1cnccc12)c1cccnc1	.	.	.	-15%	.
COc1ccccc1NC(=S)N/N=C/c1cccc(C)c1	-8%	-25%	-2%	9%	1
Nc1ccc(CCc2nc3ccccc3o2)cc1	5%	2.8µM*	-7%	?	11
CC(C)S(=O)(=O)C1=NSC2=NC(=O)/C(=C\c3ccc(-c4ccccc4)o3)C(=N)N21	7%	0%	2%	-7%	-86*
O=S(=O)(c1ccc(Br)cc1)N1CCN(c2nc(-c3cccs3)nc3ccccc23)CC1	.	2%	.	.	.
O=C1OC(c2ccccc2)=CC1=Cc1ccccc1O	.	2%	.	.	.
Cc1ccc(OCc2nc(-c3ccc(Cl)cc3)n[nH]2)cc1	-5%	77%	-2%	-18%	-13
O=C(NC1CCCCC1)c1ccc2ccccc2c1	.	3.2µM*	.	.	.
COC(=O)c1ccc(NC(=O)c2ccccc2OCC(=O)Nc2ccc(Br)cc2)cc1	.	-16%	.	.	.
COc1ccc(-c2nc(C#N)c(NCCc3ccccc3)o2)cc1	-3%	?	-3%	-7%	-21
O=C(Nc1cccc(F)c1)Nc1ccc2c(c1)CCC2	0%	2µM*	1%	-4%	-9
CCC1Sc2ccc(S(=O)(=O)CCC(=O)Nc3ccccc3Cl)cc2NC1=O (stereo not given)	-5%	4%	-6%	-4%	-131*
Cc1ccc(C(=O)NC(=S)Nc2cccnc2Cl)cc1	-14%	11µM*	0%	0%	37
O=C(Nc1ccc(F)cc1)c1ccccc1	4%	11µM*	-3%	-2%	13
Cc1ccc(Nc2nc(N)nc(COC(=O)C3=COCCO3)n2)cc1	1%	4µM*	-2%	.	4
CC/C=C/[C@@H](c1ccccc1)[C@H](C)C(O)CC(=O)SC(C)(C)C (stereo not given in full)	.	.	.	-2%	.
N#Cc1nc(N(c2ccccc2)c2ccccc2)nc(-n2cccc2)n1	.	16%	.	.	.
CCc1ccc(NC(=O)c2ccccc2Br)cc1	1%	3.2µM*	-2%	-20%	8
COc1ccc(CN2C(=O)N(c3ccccc3)C(=O)C2c2ccccc2)cc1COc1ccc(NC(C)=O)cc1 (stereo not given)	.	-27%	.	.	.
CCN(CC)c1ncnc2c1cnn2Cc1ccc(C)cc1	-1%	-8%	-2%	-3%	-31
CC(C)(C)c1ccc(NC(=O)COC(=O)c2ccccc2OCC(=O)Nc2ccc(Br)cc2)cc1	.	0%	.	.	.
COc1ccc(/C=C/c2ccnc3ccccc23)cc1	.	0%	.	.	.
CC(=O)c1c(O)cc(O)cc1CC(=O)O	1%	5%	-20%	-11%	-9
CCC(=O)Nc1ccc2oc(-c3cccnc3)nc2c1	11%	10µM*	-10%	-4%	0
NC(=O)c1sc2nc3c(cc2c1N)CCC3	68%	8.9µM*	-2%	-9%	19
CCN(C(=O)c1cc2c(=O)n3ccccc3nc2n1CCCOC)C1CCCCC1	i	-13%	-4%	696%	15
